Measured values reported in PubChem BioAssay AID862 (The Scripps Research Institute Molecular Screening Center, 2007).
The campaign covered roughly 190,000 compounds. About 1,700 (0.89%) were called active. The sample as a whole holds a higher share of actives than the screen did. Values without a mark were called inactive.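 Rule for the calls: active = inhibition above the mean inhibition across all screened compounds plus 3 SD (cut at about 44% in these data); inactive = the rest.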

experiment: IL-6 driven STAT3 reporter inhibitors, primary screen, U3A cells, luciferase, luminescence, MLSCN library (AID 862); conditions: IL-6 STAT3-luciferase reporter, at 5.5 µM, hits give high values, host cell line lacks STAT1;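 note: 0% = DMSO only wells and 100% = 100 µM nifuroxazide control wells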

Row | Compound | inhibition
1 | Clc1ccc2nc(CSc3ccccc3)cn2c1 | 62.7% (active)
2 | Cc1cccc(N(CC(=O)Nc2ccc(-c3nc4ccc(C)cc4s3)cc2)S(C)(=O)=O)c1 | 28%
3 | Clc1cccc(-c2nc(NCC3CCCO3)c3ccccc3n2)c1 (centres undefined) | 15.5%
4 | Cc1cc(C(=O)CSc2nc(N)cc(=O)[nH]2)c(C)n1-c1cccc(F)c1 | 20.1%
5 | Cn1nnnc1SCC(=O)Nc1nc2ccccc2s1 | -2.9%
6 | O=c1c2c(nc3cc(-c4cccc(Cl)c4)[nH]n13)CCCC2 | 65.7% (active)
7 | CCCCn1c(N)c(N(CC)C(=O)/C=C/c2ccco2)c(=O)[nH]c1=O | -5.6%
8 | O=C(N/N=C/c1ccc([N+](=O)[O-])o1)c1cn(-c2ccccc2)nc1-c1ccc(F)cc1 | 25%
9 | CCN(CC)S(=O)(=O)c1ccc2nc(COC(=O)c3n[nH]c4ccccc34)[nH]c2c1 | 19.1%
10 | CCOC(=O)CNC(=O)/C(=C\c1ccc(F)cc1)NC(=O)c1ccccc1 | 1.9%
11 | Cn1c(-c2ccc(C(=O)c3ccccc3)s2)nc2ccccc21 | 49.1% (active)
12 | Cc1cccc(NC(=O)c2cc([N+](=O)[O-])ccc2N2CCN(C)CC2)c1 | 6.2%
13 | Cc1cccc2c(=O)n3c(nc12)CCCCC3 | 2.1%
14 | CCc1ccc(-n2c(SCc3cc(=O)n4cc(Br)ccc4n3)nc3[nH]ncc3c2=O)cc1 | 9.7%
15 | CCCNC(=O)c1c(N)n(-c2ccc(S(N)(=O)=O)cc2)c2nc3ccccc3nc12 | 21.5%
16 | c1ccc(-c2nc(NCc3ccco3)c3ccccc3n2)cc1 | -1%
17 | O=C(O)c1ccc(N/N=C/c2ccc3ncccc3c2)cc1 | 69.5% (active)
18 | Cc1ccc(CNC(=O)c2cccnc2Cl)cc1 | 3.5%
19 | O=c1oc(/C=C/c2ccccc2)nc2ccccc12 | 44.2% (active)
20 | COC(=O)CSc1ncnc2c1cnn2-c1ccc(C)cc1C | 23.1%
21 | CO/N=C/CC(=O)c1ccc(OC)cc1 | 6.2%
22 | CCN1CCN(CC(=O)c2cc(OC)c(OC)c(OC)c2)CC1 | 11.2%
23 | Cc1ccc(-c2cn3cc(C)ccc3n2)cc1 | 103% (active)
24 | COCCC(=O)Nc1ccc2c(c1)CN(C(=O)CCOC)CC2 | -5.3%
25 | COc1ccc(C(=O)CSc2nnc(-c3ccco3)o2)cc1 | 2.9%

Row | Compound | inhibition
26 | CN(CC(=O)Nc1cccc(F)c1)CC(=O)Nc1cccc([N+](=O)[O-])c1 | -4.2%
27 | Cc1nc2cc(NC(=O)NC3CC3)ccc2n1C | 7.5%
28 | CCCCCc1ccc(-c2ccc(OCC)cc2)nc1 | 25.3%
29 | Cc1ccc(N2C(=O)SC(N(CC(=O)O)c3ccc(C)cc3)C2=O)cc1 (centres undefined) | 0.7%
30 | CCOC(=O)CNc1nc2ccccc2n2c(C)nnc12 | 24.4%
31 | CCOC(=O)C(=Cc1ccccc1OC)C(=O)OCC | 9.9%
32 | Cc1cc(C)c2[nH]c(=O)c(CN(Cc3ccccc3)C(=S)NCCCN(C)C)cc2c1 | -4.1%
33 | Cc1ccc2nc(-c3ccncc3)cc(C(=O)Nc3ccc4c(c3)OCCO4)c2c1 | 26.4%
34 | Cc1cc2nc(-c3ccc(NC(=O)c4cccnc4)cc3)oc2cc1C | 7.8%
35 | CC1CCCN(S(=O)(=O)c2ccc(N(C(=O)c3cnccn3)C(C(=O)NC3CCCCC3)c3cccs3)cc2)C1 (centres undefined) | 5.3%
36 | Cc1ccc(NC(=O)Cn2nc(C)c3ccccc3c2=O)c(C)c1 | 9.7%
37 | O=C(CP(=O)(c1ccccc1)c1ccccc1)N1CCOCC1 | 6.3%
38 | C=CCNc1scc(-c2ccccc2)[n+]1CC=C | 4.7%
39 | O=C(CCc1ccccc1)NCCc1cccs1 | 4.7%
40 | CCCCCCCCn1c2c(c(=N)c3c1CCC3)CCCC2 | 76.2% (active)
41 | O=C(Nc1ccc(N2CCN(C(=O)c3cccs3)CC2)cc1)c1cccnc1Cl | 1.7%
42 | CCCOC1CCCN(Cc2cn(C)nc2-c2ccccc2F)C1 (centres undefined) | 3.9%
43 | Oc1c(Cl)cc(Cl)c(Cl)c1Cc1c(O)c(Cl)cc(Cl)c1Cl | 43.6% (active)
44 | COc1ccc(C)cc1NC(=O)NCc1ccccn1 | 15%
45 | COC(=O)c1sc2[nH]c(=S)n(N)c(=O)c2c1C | 8.3%
46 | O=C(NC1(C(F)(F)F)NC(=O)N(C2CCCCC2)C1=O)c1ccco1 (centres undefined) | 12.1%
47 | CCN(CC)c1ccc(/C=N/Nc2nc(C)cc(C)n2)c(O)c1 | 16%
48 | Cc1cc(N2CCN(Cc3ccc4c(c3)OCO4)CC2)n2ncnc2n1 | -1.7%
49 | Cc1ccccc1NC(=O)CN1C(=O)N/C(=C\c2cccn2-c2cccc(C(=O)O)c2)C1=O | 6%
50 | O=C(Nc1ccccc1Cc1ccccc1)c1ccc2c(c1)SC1=NS(=O)(=O)CCN12 | -8.5%

Row | Compound | inhibition
51 | O=c1c2ccccc2nc2n1C(CSc1ccc(F)cc1)CN2 (centres undefined) | -2.2%
52 | Cc1ccc(C2CCN(C(=S)Nc3cccc(Cl)c3)C2)cc1 (centres undefined) | 0.7%
53 | CN(c1ccc(OCC(=O)OCC(=O)Nc2cccc([N+](=O)[O-])c2)cc1)S(=O)(=O)c1ccc(F)cc1 | 5.5%
54 | COc1ccccc1C(=O)Nc1ccc(OCc2nnc3c4ccccc4c(C)nn23)cc1 | 21.6%
55 | Cc1cc(F)ccc1S(=O)(=O)Nc1ncnc2scc(-c3ccc(F)cc3)c12 | -1.8%
56 | Cc1ccc(N/C=C/C(=O)c2ccccc2)cc1C | 52.2% (active)
57 | COc1ccc(-c2cn3ccsc3n2)cc1 | 28.9%
58 | COc1cc(N=Cc2c(O)[nH]c3ccccc23)cc(OC)c1OC | 56% (active)
59 | Fc1ccc2[nH]c3c(N4CCN(Cc5ccc6c(c5)OCO6)CC4)ncnc3c2c1 | 65.5% (active)
60 | O=C(COC(=O)C1CC2C=CC1C2)Nc1ccccc1 (centres undefined) | 1%
61 | CCN1CCCC1CNc1ncnc2c1[nH]c1ccc(F)cc12 (centres undefined) | -30.1%
62 | CCCCCC(=O)Nc1ccc(-c2cn3cccnc3n2)cc1 | 11.1%
63 | COc1ccc(OCc2cccc(C(=O)N3CCCC3)c2)cc1 | 29%
64 | O=C(Nc1cccnc1)c1noc2c1CCCCC2 | 43.9% (active)
65 | CCC(C)NC(=O)c1c(N)n(/N=C/c2cccs2)c2nc3ccccc3nc12 (centres undefined) | 81.7% (active)
66 | Cc1ccc(Oc2ccc(N)cc2)cc1 | 0.4%
67 | S=C(NN=C1CCN(Cc2ccccc2)CC1)NC1CCCCC1 | -0.1%
68 | CC(C)c1nc(-c2ccccn2)no1 | -0.3%
69 | CC(C)Cn1c(N)c(C(=O)NCc2cccs2)c2nc3ccccc3nc21 | -8.7%
70 | COc1ccc(CCNC(=O)Cn2c(=O)n(CC3CCCO3)c(=O)c3ccccc32)cc1OC (centres undefined) | 10.4%
71 | O=C(Nc1ccc2nccnc2c1)c1ccco1 | 14.3%
72 | Cc1ccsc1C(=O)OCC(=O)c1cc(C)n(CC2CCCO2)c1C (centres undefined) | 95.8% (active)
73 | Cc1cccc(C)c1NC(=O)C1(N(C(=O)c2ccccn2)c2ccc(O)cc2)CCCCC1 | 0.2%
74 | Cc1cc(C)nc(SC2CCCCC2NS(=O)(=O)c2ccc(Cl)cc2)n1 (centres undefined) | -5.1%
75 | COc1cccc(-c2nc3cc(C)ccc3o2)c1 | 45% (active)

Row | Compound | inhibition
76 | Oc1ccccc1C=NC1CCCCC1N=Cc1ccccc1O (centres undefined) | 5.7%
77 | Cc1cccc(CSc2nnc(Cn3c(=O)sc4ccccc43)n2C)c1 | 5%
78 | COc1cccc(-c2cc(C(=O)N/N=C/c3ccc(OC)c(COC(C)=O)c3)c3ccccc3n2)c1 | -6%
79 | Cc1ccccc1CSCCNC(=O)c1ccc(Cl)c(S(=O)(=O)N2CCOCC2)c1 | 4.2%
80 | Cc1nc(-c2ccc(NC(=O)c3cccs3)cc2)cs1 | 78.1% (active)
81 | Cc1cccc(OCCNC(=S)NC(=O)c2cccnc2)c1 | -5%
82 | c1ccc(-c2[nH]ncc2-c2nc3ccccc3[nH]2)cc1 | 15.2%
83 | CC(=O)Nc1ccc(NC(=O)COc2ccc(S(=O)(=O)NC(C)c3ccccc3)cc2)cc1 (centres undefined) | 16.1%
84 | N#Cc1nc(Cc2ccccc2)oc1NCCc1ccccc1 | -13.4%
85 | CCCN(CC(=O)Nc1ccccc1C)C(=O)c1cc(=O)[nH]c2ccccc12 | 3.5%
86 | COc1ccc(-n2ncc3c(N4CCCc5ccccc54)ncnc32)cc1 | 30.9%
87 | COc1cccc(NC(=O)Cn2c3ccccc3c3nc4n(c(=O)c32)CCS4)c1 | 12.7%
88 | CCOC(=O)CSc1nc(C)cc2c1C(=O)OC2 | -1%
89 | Cc1ccc(NC(=O)CN(C)CC(=O)Nc2cccc(F)c2)cc1[N+](=O)[O-] | 46.8% (active)
90 | CCOC(=O)CN/C=C(\C#N)c1ccc(F)cc1 | -0.6%
91 | CSCCNCc1cn(-c2ccc(F)cc2F)nc1-c1ccccc1C | 0.4%
92 | COc1ccc(-c2nc3cc([N+](=O)[O-])ccc3o2)cc1OC | 20.3%
93 | Cc1noc(NS(=O)(=O)c2ccc(N/C=C/C(=O)c3ccccc3)cc2)c1C | -6.5%
94 | Cc1[nH]c2ccccc2c1C(=O)COC(=O)c1c(-c2ccccc2)noc1C | -1.9%
95 | O=S(=O)(NC1CC1)c1ccc2c3c(cccc13)CC2 | 11.9%
96 | O=C(NCCOc1ccccc1)c1ccccc1 | 20.1%
97 | Cc1ccc(-n2ncc3c(N4CCN(c5ccc(F)cc5)CC4)ncnc32)c(C)c1 | 69.6% (active)
98 | CN(Cc1cccnc1)C(=O)c1cc(COc2ccc3ncccc3c2)on1 | 79.1% (active)
99 | N=C(N)SCc1cccc2ccccc12 | 47.8% (active)
